Where “and” joins values, the source holds several entries; their conditions need not be identical. Identical values can stand only once. Calls of active or inactive are those of the source. Rule as the data show it, unless noted: active = inhibition above about 80%; inactive = the rest.
How the values were obtained:
[1] = LFS_MB_P medulloblastoma growth inhibition, cell-based, chromothripsis tumors, cisplatin or BGB combos (AID 1671449); conditions: LFS_MB_P medulloblastoma cells;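 also: cells exposed for 96 hours; 0% = vehicle DMSO and 100% = killing by high DMSO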
[2] = HDN33 neuroblastoma growth inhibition, cell-based, chromothripsis tumors, cisplatin or BGB combos (AID 1671450); conditions: HDN33 neuroblastoma cells, stronger effect = higher value;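 also: cells exposed to compound for four days; 0% = vehicle DMSO and 100% = cell killing by high DMSO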
[3] = ICB984 medulloblastoma cell growth inhibition, synergistic combos for chromothripsis tumors, cisplatin or BGB combos (AID 1671451; call rule not given here;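 also: cells exposed for 96 hours before readout; 0% = vehicle DMSO and 100% = killing by high DMSO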); conditions: ICB984 medulloblastoma cells, drug combinations, stronger effect = higher value
[4] = LFS_MB_1R medulloblastoma cell growth inhibition, synergistic combos for chromothripsis tumors, cisplatin or BGB combos (AID 1671452); conditions: LFS_MB_1R medulloblastoma cells, stronger effect = higher value;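 also: cells exposed for 96 hours before readout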
[5] = HTB85 osteosarcoma cell growth inhibition, synergistic combos for chromothripsis tumors, BGB or cisplatin IC20 combos (AID 1671453); conditions: HTB85 osteosarcoma cells, drug combinations, stronger effect = higher value;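 also: cells exposed for 96 hours before readout; 0% = vehicle DMSO and 100% = high DMSO killing control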
[6] = CRL2098 osteosarcoma cell growth inhibition, synergistic combos for chromothripsis tumors, BGB or cisplatin IC20 combos (AID 1671454); conditions: CRL2098 osteosarcoma cells, drug combinations, stronger effect = higher value;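 also: cells exposed for 96 h before readout; 0% = vehicle DMSO and 100% = killing by high DMSO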
[7] = HD-MB03 medulloblastoma cell growth inhibition, synergistic combos for chromothripsis tumors, BGB or cisplatin IC20 combos (AID 1671455; in the data active = inhibition above about 83%;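 also: 0% = vehicle DMSO and 100% = high DMSO as cytotoxic control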); conditions: HD-MB03 medulloblastoma cells, stronger effect = higher value
[8] = UWB1.289 ovarian carcinoma cell growth inhibition, synergistic combos for chromothripsis tumors, BGB or cisplatin combos (AID 1671456); conditions: UWB1.289 ovarian carcinoma cells, stronger effect = higher value;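 also: cells exposed to compound for four days; 0% = vehicle DMSO and 100% = killing by high DMSO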
[9] = LFS_MB_2R medulloblastoma cell growth inhibition, synergistic combos for chromothripsis tumors, cisplatin combos (AID 1671457); conditions: LFS_MB_2R medulloblastoma cells, stronger effect = higher value;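 also: cells exposed to compound for four days before readout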
[10] = MDA-MB-436 breast carcinoma cell growth inhibition, synergistic combos for chromothripsis tumors, BGB or cisplatin combos (AID 1671458; call rule not given here;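 also: cells exposed for 96 hours; 0% = vehicle DMSO and 100% = killing by high DMSO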); conditions: MDA-MB-436 breast carcinoma growth inhibition, drug combinations, stronger effect = higher value
[11] = UWB1.289_BRCA1 ovarian cancer growth, cell-based, BGB or cisplatin combinations (AID 1671459); conditions: UWB1.289 BRCA1 ovarian carcinoma, drug combinations, stronger effect = higher value
[12] = human astrocyte viability loss, single and combined drugs, cytotoxicity control for chromothriptic childhood tumor combination screen, cell-based, BGB or cisplatin IC20 combos (AID 1671460); conditions: Human astrocytes, drug combinations, stronger effect = higher value;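 also: cells exposed to compounds for 96 hours before viability readout; 0% = vehicle and 100% = killing control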
[13] = growth inhibition of BT084 medulloblastoma cells, cell-based, ICGC_MB145, cisplatin and BGB IC40 combos (AID 1671461); conditions: drug combinations, stronger effect = higher value;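 also: cells exposed to drugs for 96 hours; 0% = vehicle DMSO and 100% = high DMSO full killing control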
[14] = growth inhibition of RCMB18 medulloblastoma cells, cell-based, cisplatin and BGB IC40 combos (AID 1671462); conditions: stronger effect = higher value;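 also: cells exposed to compound for four days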
[15] = growth inhibition of CRL1545 osteosarcoma cells, cell-based, cisplatin and BGB IC20 combos (AID 1671464); conditions: stronger effect = higher value;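 also: cells exposed to compound for 96 hours before readout; 0% = vehicle DMSO and 100% = high DMSO killing control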
[16] = measured here: combination with BGB IC40, at 0.05 µM
[17] = measured here: with BGB IC20 combination, at 0.5 µM
[18] = measured here: with cisplatin IC20 combination, at 0.5 µM
[19] = measured here: combination with cisplatin, at 0.5 µM
[20] = measured here: combination with cisplatin, at 5 µM

**Q.** For `Nc1nc(F)nc2c1ncn2C1OC(CO)C(O)C1O` (stereo not drawn), which inhibition ([1]; at 0.5 µM, stronger effect = higher value) is on record?
**A.** -23.4% (inactive) and 5.5% (inactive)

**Q.** And the inhibition ([1]; measured here: combination with BGB IC20, at 0.005 µM)?
**A.** -13.1% and 10.2%

**Q.** And the inhibition ([1]; measured here: combination with BGB IC40, at 0.005 µM)?
**A.** -4.16% and 17.3%

**Q.** And the inhibition [1, 16]?
**A.** -14.8% and 4.66%

**Q.** What about the inhibition ([1]; measured here: combination with cisplatin, at 0.5 µM, stronger effect = higher value) of the same compound?
**A.** -27.4% and 14.8%

**Q.** And the inhibition ([1]; measured here: combination with cisplatin, at 5 µM, stronger effect = higher value)?
**A.** 85.8% and 94.5%

**Q.** What about the inhibition ([2]; BGB combo, at 5 µM) of the same compound?
**A.** 27.6% and 14.7%

**Q.** What about the inhibition ([2]; at 0.5 µM) of the same compound?
**A.** -7.43% (inactive) and -36.4% (inactive)

**Q.** And the inhibition ([2]; cisplatin combo, at 5 µM)?
**A.** 20.8% and 7.89%

**Q.** And the inhibition [2, 17]?
**A.** 3.36% and -26.3%

**Q.** What about the inhibition [2, 18] of the same compound?
**A.** -16.4% and -54.5%

**Q.** And the inhibition ([2]; single agent, at 5 µM)?
**A.** 45.6% and 12.3%

**Q.** What about the inhibition ([3]; BGB IC20 combo, at 0.005 µM) of the same compound?
**A.** 20.7% and -6.33%

**Q.** What about the inhibition ([3]; BGB IC40 combo, at 0.005 µM) of the same compound?
**A.** -14.7% and -39.6%

**Q.** What about the inhibition ([3]; BGB IC40 combo, at 0.05 µM) of the same compound?
**A.** 0.533% and 4.89%

**Q.** And the inhibition ([3]; at 0.5 µM)?
**A.** -14.3% (inactive) and -20.5% (inactive)

**Q.** And the inhibition ([3]; cisplatin combo, at 0.05 µM)?
**A.** -3.04% and 2.23%

**Q.** And the inhibition ([3]; cisplatin combo, at 0.5 µM)?
**A.** -8.41% and -26.1%

**Q.** What about the inhibition ([3]; cisplatin combo, at 5 µM) of the same compound?
**A.** -23% and -33%

**Q.** And the inhibition ([3]; measured here: 5 uM single agent, at 5 µM)?
**A.** -7.66% and -8.57%

**Q.** What about the inhibition ([4]; at 0.5 µM) of the same compound?
**A.** -2.13% (inactive) and -19.9% (inactive)

**Q.** What about the inhibition [4, 16] of the same compound?
**A.** 3.73% and -32%

**Q.** And the inhibition [4, 19]?
**A.** 9.09% and -1.53%

**Q.** What about the inhibition [4, 20] of the same compound?
**A.** 76.5% and 57.3%

**Q.** What about the inhibition ([5]; at 0.5 µM) of the same compound?
**A.** 3.43% (inactive) and -25.3% (inactive)

**Q.** What about the inhibition ([5]; measured here: with BGB IC20, at 0.5 µM) of the same compound?
**A.** -0.749% and -38.9%

**Q.** What about the inhibition ([5]; measured here: with BGB IC20, at 5 µM) of the same compound?
**A.** 44.9% and 11%

**Q.** And the inhibition ([5]; measured here: with cisplatin IC20, at 0.5 µM)?
**A.** 2.7% and -32%

**Q.** What about the inhibition ([5]; measured here: with cisplatin IC20, at 5 µM) of the same compound?
**A.** 37% and 41.2%

**Q.** And the inhibition ([5]; single agent, at 5 µM)?
**A.** 58.5% and 39.5%

**Q.** And the inhibition ([6]; at 0.5 µM)?
**A.** 94% (active) and 94.9% (active)

**Q.** And the inhibition ([6]; measured here: combination with BGB at IC20, at 0.5 µM)?
**A.** 94.8% and 95%

**Q.** What about the inhibition ([6]; measured here: combination with cisplatin at IC20, at 0.5 µM) of the same compound?
**A.** 91.9% and 95.1%

**Q.** And the inhibition ([7]; at 0.5 µM)?
**A.** 5.8% (inactive) and 2.84% (inactive)

**Q.** What about the inhibition ([7]; measured here: combo with BGB at IC20, at 0.5 µM) of the same compound?
**A.** 3.8% and -3.69%

**Q.** And the inhibition ([7]; measured here: combo with cisplatin at IC20, at 0.5 µM)?
**A.** 2.93% and 14.9%

**Q.** What about the inhibition ([8]; at 0.5 µM) of the same compound?
**A.** 2.58% (inactive) and -11.8% (inactive)

**Q.** What about the inhibition ([8]; measured here: inhibition with BGB combination, at 0.05 µM) of the same compound?
**A.** -5.13% and -19.7%

**Q.** What about the inhibition ([8]; measured here: inhibition with cisplatin combination, at 0.05 µM) of the same compound?
**A.** -18.9% and -14.7%

**Q.** What about the inhibition ([9]; at 0.5 µM) of the same compound?
**A.** 12% (inactive) and -3.14% (inactive)

**Q.** What about the inhibition [9, 19] of the same compound?
**A.** 3.75% and 4.65%

**Q.** And the inhibition [9, 20]?
**A.** 69.4% and 48.7%

**Q.** And the inhibition ([10]; at 0.5 µM)?
**A.** 2.72% (inactive) and -8.67% (inactive)

**Q.** And the inhibition ([10]; measured here: BGB combination, at 0.5 µM)?
**A.** 0.63% and 6.32%

**Q.** And the inhibition ([10]; measured here: BGB combination, at 5 µM)?
**A.** 12.4%

**Q.** And the inhibition ([10]; measured here: cisplatin combination, at 0.5 µM)?
**A.** -0.776% and -26.9%

**Q.** And the inhibition ([10]; measured here: cisplatin combination, at 5 µM)?
**A.** 1.99% and 20.7%

**Q.** What about the inhibition ([11]; BGB combination, concentration series, at 5 µM) of the same compound?
**A.** 34% and 13%

**Q.** What about the inhibition ([11]; at 0.5 µM) of the same compound?
**A.** 3.6% (inactive) and -10.5% (inactive)

**Q.** And the inhibition ([11]; cisplatin combination, concentration series, at 5 µM)?
**A.** 32.8% and 23%

**Q.** And the inhibition ([12]; at 0.5 µM)?
**A.** 13.7% (inactive) and -16.7% (inactive)

**Q.** And the inhibition ([12]; measured here: combo with BGB IC20, at 0.5 µM)?
**A.** 0.417% and -14%

**Q.** And the inhibition ([12]; measured here: combo with cisplatin IC20, at 0.5 µM)?
**A.** 20% and -36.2%

**Q.** And the inhibition ([13]; at 0.5 µM)?
**A.** -17.4% (inactive) and 8.96% (inactive)

**Q.** And the inhibition ([13]; cisplatin combination, at 0.5 µM)?
**A.** -38.6% and 6.07%

**Q.** And the inhibition ([13]; cisplatin combination, at 5 µM)?
**A.** 36.8% and 59.3%

**Q.** And the inhibition ([13]; measured here: BGB IC40 combination 0.05 uM, at 0.05 µM)?
**A.** -18.2% and 2.24%

**Q.** What about the inhibition ([13]; single agent, at 5 µM) of the same compound?
**A.** -9.05% and -4.51%

**Q.** What about the inhibition ([14]; at 0.5 µM) of the same compound?
**A.** 0.9% (inactive) and -15.3% (inactive)

**Q.** What about the inhibition ([14]; cisplatin combo, at 5 µM) of the same compound?
**A.** 44.7% and 68%

**Q.** And the inhibition ([14]; measured here: BGB IC40 combination, at 0.05 µM)?
**A.** 1.47% and -4.03%

**Q.** What about the inhibition [14, 19] of the same compound?
**A.** 30.2% and -17.9%

**Q.** And the inhibition ([14]; single agent, at 5 µM)?
**A.** 8.81% and -20.7%

**Q.** And the inhibition ([15]; at 0.5 µM)?
**A.** 8.8% (inactive) and -39.7% (inactive)

**Q.** What about the inhibition [15, 17] of the same compound?
**A.** 5.25% and -35.7%

**Q.** What about the inhibition [15, 18] of the same compound?
**A.** 9.12% and -44.9%

**Q.** And the inhibition ([15]; single agent, at 0.05 µM)?
**A.** -7.3% and -43.1%

**Q.** And the inhibition ([15]; single agent, at 5 µM)?
**A.** 24% and -66.2%

Reference: PubChem BioAssay
